Experimental data published in PubChem BioAssay (NCI).
About 83,000 compounds went through this panel and 20% of them were active in at least one assay; those are over-represented in the sample as a whole.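 Note: values are percent growth. 100 is the growth of untreated cells, values between 100 and 0 indicate rising inhibition; between -100 and 0 indicates cell death.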 The source made the active and inactive calls. Rule for the calls: active = growth percent below 10; inactive = the rest.

Each compound was assayed on ACHN renal (assay: NCI-60 one-dose screen, 48 h (100 = growth as untreated, 0 = no growth, -100 = all killed)). Conditions: 10 µM unless noted.

Compound	growth
CC(O)CN(CCO)CCN(CCO)CC(C)O (centres undefined)	102% (inactive)
CNc1ccc(Nc2ccc(S(=O)(=O)O)cc2)c2c1C(=O)c1ccccc1C2=O	98.7% (inactive)
Cc1ccc(S(=O)(=O)NC(CCC(=O)Nc2ccccc2)C(=O)Nc2ccccc2)cc1 (centres undefined)	-50.7% (active)
COC1(OC)N=C(N)C2(C#N)C3(C(=O)Nc4ccccc43)C12C#N (centres undefined)	67.3% (inactive)
Cn1c2ccccc2c2ccccc21	105% (inactive)
Oc1ccc([S+](c2ccc(O)cc2)c2ccc(O)cc2)cc1	106% (inactive)
Nc1cc(N)c2nc(-c3ccccc3)c(NCCc3ccc(Cl)c(Cl)c3)nc2c1	-100% (active)
COC(=O)Nc1nc2ccc(C(=O)c3ccccc3N(C)C3COC3)cc2[nH]1	40.5% (inactive)
CCOP1(=O)CC(C)=C(Cl)C(P(=O)(O)O)C1 (centres undefined)	101% (inactive)
CCCCCCCCC1OC1CCCCCCCC(=O)O (centres undefined)	103% (inactive)
CC(O)CN(CC(C)O)N(CC(C)O)CC(C)O (centres undefined)	99% (inactive)

These compounds were tested on CAKI-1 renal in the same assay as above. Conditions: 10 µM unless noted.

Compound	growth
CC(C)(CNC1CCCCC1)OC(=O)c1ccccc1	102% (inactive)
COC(=O)c1ccc2[nH]c(O)c(C(=Nc3ccc(N(C)C(=O)CN4CCN(C)CC4)cc3)c3ccc4c(c3)OCO4)c2c1	4.52% (active)
O=C(/C=C\c1ccc(NCc2ccc(C(=O)O)cc2)cc1)CCl	105% (inactive)
CCCCCCC(C)N(CC(C)(C)O)C(=O)c1ccc([N+](=O)[O-])cc1 (centres undefined)	108% (inactive)
C=CN(C)S(C)(=O)=O	-7.94% (active)
CCCCCCC(C(=O)OCC)(C(=O)OCC)C1CCCCCC1	89.9% (inactive)
CCOC(=O)NC1=NCC(C)(C)S1	99.7% (inactive)
Cc1ccc2c(c1)C(=O)CCS2	99% (inactive)
S=C(N/N=C/c1cc(Cl)cc(Cl)c1)NC12CC3CC(CC(C3)C1)C2	-1.81% (active)
COC(=O)C(N)CC(C)C (centres undefined)	99.7% (inactive)
O=C(Nc1ccc(Cl)c(Cl)c1)O/N=C\c1c(Cl)ccc([N+](=O)[O-])c1Cl	7.78% (active)
O=C(/C=C/c1ccc(Cl)cc1)c1ccc(Cl)cc1	75.7% (inactive)
O=C(Nc1cccc(Cn2c(=O)[nH]c3ccc(Oc4ncccn4)cc3c2=O)c1)c1cccc(F)c1	89% (inactive)
CC(=O)c1ccc2c(c1)c1ccccc1n2C	73.5% (inactive)
CCC(C)CC(N)O (centres undefined)	110% (inactive)
COc1cc2ncnc(-n3ncc4cc(NC(=O)Nc5ccccc5)ccc43)c2cc1OC	16.1% (inactive)
O=C(O)CS(=O)c1ccc(Cl)cc1 (centres undefined)	115% (inactive)
O=C1C(=O)c2ccccc2C(O)=C1CCCc1ccc(Oc2ccccc2)cc1	43.3% (inactive)
O=C1C(Br)=CC2C1C1C3CCC3C2(Br)C12OCCO2 (centres undefined)	-19.3% (active)
CC1(C)NC(=S)NC1=O	97.8% (inactive)

Compound	growth
CCCCCCCCCCC1OC(C)CC(C)O1 (centres undefined)	95.7% (inactive)
O=C1C=C(OCC=C(C(F)(F)F)C(F)(F)F)c2ccccc2C1=O	4.75% (active)
CCOC1=C(Cl)C(=O)C(OCC)=C(Cl)C1=O	109% (inactive)
O=C(NCCO)C(F)(F)F	95.9% (inactive)
Oc1ccc(Br)cc1/C=N/NC(=S)NC12CC3CC(CC(C3)C1)C2	-35.3% (active)
COc1cc(N2C(=O)C=CC2=O)ccc1N1C(=O)C=CC1=O	93.7% (inactive)
c1cc[c]([Bi]([c]2ccccc2)[c]2ccccc2)cc1	88.6% (inactive)
O=C(CN1C(=O)NC(c2ccccc2)(c2ccccc2)C1=O)c1ccc(N2CCCC2)cc1	70.5% (inactive)
CC(O)CN(CCO)CCN(CCO)CC(C)O (centres undefined)	95.1% (inactive)
CNc1ccc(Nc2ccc(S(=O)(=O)O)cc2)c2c1C(=O)c1ccccc1C2=O	91.9% (inactive)
Cc1ccc(S(=O)(=O)NC(CCC(=O)Nc2ccccc2)C(=O)Nc2ccccc2)cc1 (centres undefined)	12% (inactive)
COC1(OC)N=C(N)C2(C#N)C3(C(=O)Nc4ccccc43)C12C#N (centres undefined)	21.3% (inactive)
Cn1c2ccccc2c2ccccc21	101% (inactive)
Oc1ccc([S+](c2ccc(O)cc2)c2ccc(O)cc2)cc1	102% (inactive)
Nc1cc(N)c2nc(-c3ccccc3)c(NCCc3ccc(Cl)c(Cl)c3)nc2c1	-92.4% (active)
COC(=O)Nc1nc2ccc(C(=O)c3ccccc3N(C)C3COC3)cc2[nH]1	45.2% (inactive)
CCOP1(=O)CC(C)=C(Cl)C(P(=O)(O)O)C1 (centres undefined)	110% (inactive)
CCCCCCCCC1OC1CCCCCCCC(=O)O (centres undefined)	100% (inactive)
CC(O)CN(CC(C)O)N(CC(C)O)CC(C)O (centres undefined)	98.9% (inactive)

The compounds below were run on A498 renal in the same assay as above. Conditions: 10 µM unless noted.

Compound	growth
CC(C)(CNC1CCCCC1)OC(=O)c1ccccc1	103% (inactive)
COC(=O)c1ccc2[nH]c(O)c(C(=Nc3ccc(N(C)C(=O)CN4CCN(C)CC4)cc3)c3ccc4c(c3)OCO4)c2c1	-19.1% (active)
O=C(/C=C\c1ccc(NCc2ccc(C(=O)O)cc2)cc1)CCl	55.6% (inactive)
CCCCCCC(C)N(CC(C)(C)O)C(=O)c1ccc([N+](=O)[O-])cc1 (centres undefined)	101% (inactive)
C=CN(C)S(C)(=O)=O	105% (inactive)
CCCCCCC(C(=O)OCC)(C(=O)OCC)C1CCCCCC1	96.7% (inactive)
CCOC(=O)NC1=NCC(C)(C)S1	68.4% (inactive)
Cc1ccc2c(c1)C(=O)CCS2	82.8% (inactive)
S=C(N/N=C/c1cc(Cl)cc(Cl)c1)NC12CC3CC(CC(C3)C1)C2	57.1% (inactive)
COC(=O)C(N)CC(C)C (centres undefined)	105% (inactive)
O=C(Nc1ccc(Cl)c(Cl)c1)O/N=C\c1c(Cl)ccc([N+](=O)[O-])c1Cl	46% (inactive)
O=C(/C=C/c1ccc(Cl)cc1)c1ccc(Cl)cc1	82.8% (inactive)
O=C(Nc1cccc(Cn2c(=O)[nH]c3ccc(Oc4ncccn4)cc3c2=O)c1)c1cccc(F)c1	66% (inactive)
CC(=O)c1ccc2c(c1)c1ccccc1n2C	-85.3% (active)
CCC(C)CC(N)O (centres undefined)	109% (inactive)
COc1cc2ncnc(-n3ncc4cc(NC(=O)Nc5ccccc5)ccc43)c2cc1OC	-33.4% (active)
O=C(O)CS(=O)c1ccc(Cl)cc1 (centres undefined)	91.9% (inactive)
O=C1C(=O)c2ccccc2C(O)=C1CCCc1ccc(Oc2ccccc2)cc1	66.1% (inactive)
O=C1C(Br)=CC2C1C1C3CCC3C2(Br)C12OCCO2 (centres undefined)	52.4% (inactive)
CC1(C)NC(=S)NC1=O	88.3% (inactive)

Compound	growth
CCCCCCCCCCC1OC(C)CC(C)O1 (centres undefined)	102% (inactive)
O=C1C=C(OCC=C(C(F)(F)F)C(F)(F)F)c2ccccc2C1=O	80.9% (inactive)
CCOC1=C(Cl)C(=O)C(OCC)=C(Cl)C1=O	128% (inactive)
O=C(NCCO)C(F)(F)F	107% (inactive)
Oc1ccc(Br)cc1/C=N/NC(=S)NC12CC3CC(CC(C3)C1)C2	53.3% (inactive)
COc1cc(N2C(=O)C=CC2=O)ccc1N1C(=O)C=CC1=O	74.9% (inactive)
c1cc[c]([Bi]([c]2ccccc2)[c]2ccccc2)cc1	89.3% (inactive)
O=C(CN1C(=O)NC(c2ccccc2)(c2ccccc2)C1=O)c1ccc(N2CCCC2)cc1	61.9% (inactive)
CC(O)CN(CCO)CCN(CCO)CC(C)O (centres undefined)	112% (inactive)
CNc1ccc(Nc2ccc(S(=O)(=O)O)cc2)c2c1C(=O)c1ccccc1C2=O	113% (inactive)
Cc1ccc(S(=O)(=O)NC(CCC(=O)Nc2ccccc2)C(=O)Nc2ccccc2)cc1 (centres undefined)	-20.7% (active)
COC1(OC)N=C(N)C2(C#N)C3(C(=O)Nc4ccccc43)C12C#N (centres undefined)	-9.49% (active)
Cn1c2ccccc2c2ccccc21	115% (inactive)
Oc1ccc([S+](c2ccc(O)cc2)c2ccc(O)cc2)cc1	71.3% (inactive)
Nc1cc(N)c2nc(-c3ccccc3)c(NCCc3ccc(Cl)c(Cl)c3)nc2c1	-34.4% (active)
COC(=O)Nc1nc2ccc(C(=O)c3ccccc3N(C)C3COC3)cc2[nH]1	9.85% (active)
CCOP1(=O)CC(C)=C(Cl)C(P(=O)(O)O)C1 (centres undefined)	113% (inactive)
CCCCCCCCC1OC1CCCCCCCC(=O)O (centres undefined)	102% (inactive)
CC(O)CN(CC(C)O)N(CC(C)O)CC(C)O (centres undefined)	104% (inactive)
